The supplement of paper PMC11732987, “Enantioselective OTUD7B fragment discovery through chemoproteomics screening and high-throughput optimisation” (Communications Chemistry, 2025)

Assays:
Test in all cases: log2 ratio of Biotin-Ahx-Ub-VS probe labelling (fragment/DMSO); higher = less target engagement (more negative = stronger competition), active = hit call of the paper (q ≤ 0.05, log2 ratio ≤ -1)
Settings in all cases: compound concentration: 200 uM; treatment time: 3 h
USP42 = molecular target: T1, USP42 (UniProt Q9H9J4)
T1 sequence (whole entry): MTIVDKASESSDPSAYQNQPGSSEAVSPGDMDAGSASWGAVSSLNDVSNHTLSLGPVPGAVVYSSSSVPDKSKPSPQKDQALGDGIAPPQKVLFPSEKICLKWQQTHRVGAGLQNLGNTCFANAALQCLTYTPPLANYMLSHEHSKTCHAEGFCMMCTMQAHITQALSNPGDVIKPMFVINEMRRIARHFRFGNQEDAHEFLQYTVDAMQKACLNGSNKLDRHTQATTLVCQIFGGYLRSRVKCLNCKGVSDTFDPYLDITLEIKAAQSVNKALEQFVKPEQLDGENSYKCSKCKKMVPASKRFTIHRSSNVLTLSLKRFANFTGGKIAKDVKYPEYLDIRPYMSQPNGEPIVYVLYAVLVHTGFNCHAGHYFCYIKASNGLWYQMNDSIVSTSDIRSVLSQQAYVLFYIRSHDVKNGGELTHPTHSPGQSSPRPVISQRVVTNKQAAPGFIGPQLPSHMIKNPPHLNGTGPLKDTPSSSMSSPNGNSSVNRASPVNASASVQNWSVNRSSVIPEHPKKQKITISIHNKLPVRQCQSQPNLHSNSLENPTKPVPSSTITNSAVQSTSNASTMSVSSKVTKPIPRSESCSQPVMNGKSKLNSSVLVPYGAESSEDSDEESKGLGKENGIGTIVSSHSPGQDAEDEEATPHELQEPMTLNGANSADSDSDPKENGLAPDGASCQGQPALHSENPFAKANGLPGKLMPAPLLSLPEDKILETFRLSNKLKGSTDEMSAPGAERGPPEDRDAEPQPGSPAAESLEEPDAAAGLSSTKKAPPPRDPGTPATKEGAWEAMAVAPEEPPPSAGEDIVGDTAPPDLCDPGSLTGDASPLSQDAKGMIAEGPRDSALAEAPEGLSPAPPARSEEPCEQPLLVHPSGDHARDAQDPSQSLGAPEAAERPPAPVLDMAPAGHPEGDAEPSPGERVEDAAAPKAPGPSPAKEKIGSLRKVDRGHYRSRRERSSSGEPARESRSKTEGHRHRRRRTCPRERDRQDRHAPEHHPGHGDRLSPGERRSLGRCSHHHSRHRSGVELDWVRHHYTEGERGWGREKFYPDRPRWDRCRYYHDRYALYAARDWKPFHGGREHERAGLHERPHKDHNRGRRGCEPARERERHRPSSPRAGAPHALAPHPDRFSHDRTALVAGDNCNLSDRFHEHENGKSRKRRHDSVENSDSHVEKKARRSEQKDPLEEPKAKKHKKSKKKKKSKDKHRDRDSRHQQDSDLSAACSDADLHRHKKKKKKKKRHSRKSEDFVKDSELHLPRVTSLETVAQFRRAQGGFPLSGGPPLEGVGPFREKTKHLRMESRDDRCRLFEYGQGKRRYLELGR
How it was run: (§1)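 Labelled DUBs from HEK293T lysate were NeutrAvidin-enriched, digested with LysC and trypsin, and run by diaPASEF LC-MS/MS. Before that, each 495 µg sample in Tris/CHAPS/IGEPAL buffer with protease inhibitors was treated in triplicate with fragment at 200 µM or vehicle for 3 h, then with Biotin-Ahx-Ub-VS at 0.5 µM final for 1 h. Values are average log2 ratios of fragment over vehicle by unpaired t-test, based on global-median-normalised Spectronaut label-free quantities from proteins with ≥2 unique peptides.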

USP46 = USP46 (UniProt P62068)
How it was run: as §1

USP47 = molecular target: T2, USP47 (UniProt Q96K76)
T2 sequence (whole entry): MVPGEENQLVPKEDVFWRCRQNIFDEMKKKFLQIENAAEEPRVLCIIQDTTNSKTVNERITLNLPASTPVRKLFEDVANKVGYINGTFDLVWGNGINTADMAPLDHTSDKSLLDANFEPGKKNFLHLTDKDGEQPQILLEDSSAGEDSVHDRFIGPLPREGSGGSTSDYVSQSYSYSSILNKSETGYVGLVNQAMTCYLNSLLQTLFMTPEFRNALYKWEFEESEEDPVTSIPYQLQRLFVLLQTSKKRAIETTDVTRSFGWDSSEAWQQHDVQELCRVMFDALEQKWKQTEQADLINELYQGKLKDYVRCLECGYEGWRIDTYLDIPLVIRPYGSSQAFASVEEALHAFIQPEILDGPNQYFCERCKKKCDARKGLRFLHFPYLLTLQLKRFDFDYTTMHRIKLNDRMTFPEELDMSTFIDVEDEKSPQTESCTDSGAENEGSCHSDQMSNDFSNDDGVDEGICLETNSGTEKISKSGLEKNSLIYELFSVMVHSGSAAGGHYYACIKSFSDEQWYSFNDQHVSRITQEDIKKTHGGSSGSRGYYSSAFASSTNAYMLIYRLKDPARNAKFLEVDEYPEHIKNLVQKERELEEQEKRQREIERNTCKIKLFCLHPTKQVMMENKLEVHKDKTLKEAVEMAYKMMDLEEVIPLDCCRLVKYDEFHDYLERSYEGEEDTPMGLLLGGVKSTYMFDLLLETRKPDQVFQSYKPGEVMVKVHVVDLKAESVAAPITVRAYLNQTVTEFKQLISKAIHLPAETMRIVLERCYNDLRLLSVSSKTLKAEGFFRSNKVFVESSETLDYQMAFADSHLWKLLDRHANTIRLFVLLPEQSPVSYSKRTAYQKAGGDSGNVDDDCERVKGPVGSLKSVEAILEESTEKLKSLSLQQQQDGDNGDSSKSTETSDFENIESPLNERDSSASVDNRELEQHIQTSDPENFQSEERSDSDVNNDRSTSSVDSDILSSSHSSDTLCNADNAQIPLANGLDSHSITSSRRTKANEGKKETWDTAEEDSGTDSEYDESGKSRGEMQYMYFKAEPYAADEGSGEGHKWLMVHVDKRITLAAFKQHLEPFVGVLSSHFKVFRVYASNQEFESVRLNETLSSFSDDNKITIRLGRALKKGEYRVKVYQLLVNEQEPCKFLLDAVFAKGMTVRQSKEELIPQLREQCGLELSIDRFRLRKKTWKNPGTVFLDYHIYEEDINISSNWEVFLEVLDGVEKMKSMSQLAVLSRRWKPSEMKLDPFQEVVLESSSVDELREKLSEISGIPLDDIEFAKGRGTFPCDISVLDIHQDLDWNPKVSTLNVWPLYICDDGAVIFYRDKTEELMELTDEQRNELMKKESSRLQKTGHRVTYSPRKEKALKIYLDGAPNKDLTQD
How it was run: as §1

USP48 = molecular target: T3, USP48 (UniProt Q86UV5)
T3 sequence (whole entry): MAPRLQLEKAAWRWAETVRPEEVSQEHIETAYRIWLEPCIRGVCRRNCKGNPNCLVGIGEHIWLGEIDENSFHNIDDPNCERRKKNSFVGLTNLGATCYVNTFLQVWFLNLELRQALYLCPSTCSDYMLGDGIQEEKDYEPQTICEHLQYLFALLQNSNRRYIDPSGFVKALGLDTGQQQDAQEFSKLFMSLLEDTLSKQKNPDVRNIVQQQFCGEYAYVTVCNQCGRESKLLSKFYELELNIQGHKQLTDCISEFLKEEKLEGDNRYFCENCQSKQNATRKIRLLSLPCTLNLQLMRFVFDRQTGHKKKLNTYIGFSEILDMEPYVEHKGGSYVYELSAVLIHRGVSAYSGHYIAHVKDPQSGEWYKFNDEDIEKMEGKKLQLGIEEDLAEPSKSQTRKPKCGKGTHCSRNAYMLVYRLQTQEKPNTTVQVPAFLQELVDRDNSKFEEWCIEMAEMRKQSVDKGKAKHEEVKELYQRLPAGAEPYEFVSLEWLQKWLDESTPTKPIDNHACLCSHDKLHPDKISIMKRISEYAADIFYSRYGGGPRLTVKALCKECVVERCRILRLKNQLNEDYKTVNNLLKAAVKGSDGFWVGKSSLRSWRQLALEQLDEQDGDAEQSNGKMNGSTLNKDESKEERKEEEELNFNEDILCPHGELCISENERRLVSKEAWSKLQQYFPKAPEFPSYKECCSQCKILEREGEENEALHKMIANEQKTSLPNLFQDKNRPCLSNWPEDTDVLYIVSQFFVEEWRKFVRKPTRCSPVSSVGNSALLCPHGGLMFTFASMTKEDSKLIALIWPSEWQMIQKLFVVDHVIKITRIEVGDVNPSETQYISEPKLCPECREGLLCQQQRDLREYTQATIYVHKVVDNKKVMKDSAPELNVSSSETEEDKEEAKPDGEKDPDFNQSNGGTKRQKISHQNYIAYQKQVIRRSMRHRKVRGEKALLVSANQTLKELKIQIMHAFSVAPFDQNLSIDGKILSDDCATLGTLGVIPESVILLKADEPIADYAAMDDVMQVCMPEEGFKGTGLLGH
How it was run: as §1

USP5 = molecular target: T4, USP5 (UniProt P45974)
T4 sequence (whole entry): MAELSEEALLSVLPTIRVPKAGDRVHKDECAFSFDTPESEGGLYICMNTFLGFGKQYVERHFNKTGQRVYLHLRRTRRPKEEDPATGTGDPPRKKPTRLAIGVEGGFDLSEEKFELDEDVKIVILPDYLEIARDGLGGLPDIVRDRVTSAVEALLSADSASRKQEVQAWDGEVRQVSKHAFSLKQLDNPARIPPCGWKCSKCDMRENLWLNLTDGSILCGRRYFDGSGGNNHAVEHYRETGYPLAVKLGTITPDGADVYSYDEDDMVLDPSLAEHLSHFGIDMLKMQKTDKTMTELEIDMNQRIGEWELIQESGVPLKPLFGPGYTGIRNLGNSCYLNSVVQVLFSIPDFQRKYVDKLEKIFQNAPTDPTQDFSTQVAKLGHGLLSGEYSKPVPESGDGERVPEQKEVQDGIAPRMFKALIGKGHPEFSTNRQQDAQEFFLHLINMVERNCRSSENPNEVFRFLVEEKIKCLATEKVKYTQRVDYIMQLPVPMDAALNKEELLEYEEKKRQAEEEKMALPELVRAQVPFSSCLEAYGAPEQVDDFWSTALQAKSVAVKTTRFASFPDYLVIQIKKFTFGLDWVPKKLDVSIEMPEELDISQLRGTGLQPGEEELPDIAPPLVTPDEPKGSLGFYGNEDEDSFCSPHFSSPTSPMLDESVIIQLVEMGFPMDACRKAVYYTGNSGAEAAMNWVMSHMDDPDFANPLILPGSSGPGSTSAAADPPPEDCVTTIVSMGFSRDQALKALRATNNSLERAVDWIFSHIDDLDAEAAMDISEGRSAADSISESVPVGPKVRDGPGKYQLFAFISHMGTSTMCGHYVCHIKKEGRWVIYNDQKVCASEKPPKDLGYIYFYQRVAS
How it was run: as §1

USP54 = USP54 (UniProt Q70EL1)
How it was run: as §1

USP7 = USP7 (UniProt Q93009)
How it was run: as §1

USP8 = molecular target: T5, USP8 (UniProt P40818)
T5 sequence (whole entry): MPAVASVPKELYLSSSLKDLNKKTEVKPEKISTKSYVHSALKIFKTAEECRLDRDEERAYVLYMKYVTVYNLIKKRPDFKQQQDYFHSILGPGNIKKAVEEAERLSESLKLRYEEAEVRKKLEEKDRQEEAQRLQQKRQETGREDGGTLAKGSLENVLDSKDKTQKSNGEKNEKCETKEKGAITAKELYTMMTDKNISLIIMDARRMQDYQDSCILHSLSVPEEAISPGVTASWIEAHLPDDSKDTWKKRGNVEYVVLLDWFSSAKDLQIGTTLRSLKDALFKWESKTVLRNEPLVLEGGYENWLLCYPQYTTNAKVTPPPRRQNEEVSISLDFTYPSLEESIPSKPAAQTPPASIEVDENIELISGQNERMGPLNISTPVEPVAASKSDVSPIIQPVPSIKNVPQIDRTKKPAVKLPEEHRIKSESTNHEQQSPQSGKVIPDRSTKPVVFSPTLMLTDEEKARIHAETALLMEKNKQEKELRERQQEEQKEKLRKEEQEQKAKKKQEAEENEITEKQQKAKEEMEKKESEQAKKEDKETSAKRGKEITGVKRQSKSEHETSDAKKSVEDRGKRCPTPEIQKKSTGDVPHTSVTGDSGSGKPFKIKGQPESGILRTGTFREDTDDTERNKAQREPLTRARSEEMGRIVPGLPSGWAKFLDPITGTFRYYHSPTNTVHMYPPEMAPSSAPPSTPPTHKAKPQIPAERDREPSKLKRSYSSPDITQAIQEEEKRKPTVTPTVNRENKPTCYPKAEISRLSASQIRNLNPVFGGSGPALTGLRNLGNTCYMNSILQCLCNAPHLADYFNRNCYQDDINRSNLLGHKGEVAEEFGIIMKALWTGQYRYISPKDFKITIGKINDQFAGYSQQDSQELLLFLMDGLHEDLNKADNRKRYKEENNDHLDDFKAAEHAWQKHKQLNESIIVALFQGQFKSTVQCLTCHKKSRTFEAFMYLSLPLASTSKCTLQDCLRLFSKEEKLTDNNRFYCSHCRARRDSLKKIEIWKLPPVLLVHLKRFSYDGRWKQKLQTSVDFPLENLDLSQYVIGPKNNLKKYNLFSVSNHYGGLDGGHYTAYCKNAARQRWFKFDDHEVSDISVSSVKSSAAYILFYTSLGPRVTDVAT
How it was run: as §1

USP9X = USP9X (UniProt Q93008)
How it was run: as §1

UniProt O00487 = molecular target: UniProt O00487
How it was run: as §1

Measured: log2 ratio of Biotin-Ahx-Ub-VS probe labelling

Chain of UniProt O00487 (O00487 whole entry): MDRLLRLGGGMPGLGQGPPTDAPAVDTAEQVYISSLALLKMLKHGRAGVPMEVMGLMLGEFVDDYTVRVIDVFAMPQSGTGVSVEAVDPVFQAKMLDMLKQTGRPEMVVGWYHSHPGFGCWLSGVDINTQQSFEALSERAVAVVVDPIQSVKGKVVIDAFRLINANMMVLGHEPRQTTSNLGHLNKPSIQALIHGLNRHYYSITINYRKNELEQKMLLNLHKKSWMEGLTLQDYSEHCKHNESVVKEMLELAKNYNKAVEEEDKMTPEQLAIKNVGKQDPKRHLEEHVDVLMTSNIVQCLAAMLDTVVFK
Chain of USP46 (P62068 whole entry): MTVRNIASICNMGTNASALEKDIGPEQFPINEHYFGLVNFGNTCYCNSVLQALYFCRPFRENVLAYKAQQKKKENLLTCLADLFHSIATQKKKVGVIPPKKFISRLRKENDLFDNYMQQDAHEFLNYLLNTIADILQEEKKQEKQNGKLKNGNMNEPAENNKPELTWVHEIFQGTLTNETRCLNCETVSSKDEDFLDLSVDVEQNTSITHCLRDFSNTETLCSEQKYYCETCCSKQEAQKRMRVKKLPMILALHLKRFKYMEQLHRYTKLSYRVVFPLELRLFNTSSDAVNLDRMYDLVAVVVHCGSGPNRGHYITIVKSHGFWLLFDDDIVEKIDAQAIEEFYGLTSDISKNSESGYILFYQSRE
Chain of USP54 (Q70EL1 whole entry): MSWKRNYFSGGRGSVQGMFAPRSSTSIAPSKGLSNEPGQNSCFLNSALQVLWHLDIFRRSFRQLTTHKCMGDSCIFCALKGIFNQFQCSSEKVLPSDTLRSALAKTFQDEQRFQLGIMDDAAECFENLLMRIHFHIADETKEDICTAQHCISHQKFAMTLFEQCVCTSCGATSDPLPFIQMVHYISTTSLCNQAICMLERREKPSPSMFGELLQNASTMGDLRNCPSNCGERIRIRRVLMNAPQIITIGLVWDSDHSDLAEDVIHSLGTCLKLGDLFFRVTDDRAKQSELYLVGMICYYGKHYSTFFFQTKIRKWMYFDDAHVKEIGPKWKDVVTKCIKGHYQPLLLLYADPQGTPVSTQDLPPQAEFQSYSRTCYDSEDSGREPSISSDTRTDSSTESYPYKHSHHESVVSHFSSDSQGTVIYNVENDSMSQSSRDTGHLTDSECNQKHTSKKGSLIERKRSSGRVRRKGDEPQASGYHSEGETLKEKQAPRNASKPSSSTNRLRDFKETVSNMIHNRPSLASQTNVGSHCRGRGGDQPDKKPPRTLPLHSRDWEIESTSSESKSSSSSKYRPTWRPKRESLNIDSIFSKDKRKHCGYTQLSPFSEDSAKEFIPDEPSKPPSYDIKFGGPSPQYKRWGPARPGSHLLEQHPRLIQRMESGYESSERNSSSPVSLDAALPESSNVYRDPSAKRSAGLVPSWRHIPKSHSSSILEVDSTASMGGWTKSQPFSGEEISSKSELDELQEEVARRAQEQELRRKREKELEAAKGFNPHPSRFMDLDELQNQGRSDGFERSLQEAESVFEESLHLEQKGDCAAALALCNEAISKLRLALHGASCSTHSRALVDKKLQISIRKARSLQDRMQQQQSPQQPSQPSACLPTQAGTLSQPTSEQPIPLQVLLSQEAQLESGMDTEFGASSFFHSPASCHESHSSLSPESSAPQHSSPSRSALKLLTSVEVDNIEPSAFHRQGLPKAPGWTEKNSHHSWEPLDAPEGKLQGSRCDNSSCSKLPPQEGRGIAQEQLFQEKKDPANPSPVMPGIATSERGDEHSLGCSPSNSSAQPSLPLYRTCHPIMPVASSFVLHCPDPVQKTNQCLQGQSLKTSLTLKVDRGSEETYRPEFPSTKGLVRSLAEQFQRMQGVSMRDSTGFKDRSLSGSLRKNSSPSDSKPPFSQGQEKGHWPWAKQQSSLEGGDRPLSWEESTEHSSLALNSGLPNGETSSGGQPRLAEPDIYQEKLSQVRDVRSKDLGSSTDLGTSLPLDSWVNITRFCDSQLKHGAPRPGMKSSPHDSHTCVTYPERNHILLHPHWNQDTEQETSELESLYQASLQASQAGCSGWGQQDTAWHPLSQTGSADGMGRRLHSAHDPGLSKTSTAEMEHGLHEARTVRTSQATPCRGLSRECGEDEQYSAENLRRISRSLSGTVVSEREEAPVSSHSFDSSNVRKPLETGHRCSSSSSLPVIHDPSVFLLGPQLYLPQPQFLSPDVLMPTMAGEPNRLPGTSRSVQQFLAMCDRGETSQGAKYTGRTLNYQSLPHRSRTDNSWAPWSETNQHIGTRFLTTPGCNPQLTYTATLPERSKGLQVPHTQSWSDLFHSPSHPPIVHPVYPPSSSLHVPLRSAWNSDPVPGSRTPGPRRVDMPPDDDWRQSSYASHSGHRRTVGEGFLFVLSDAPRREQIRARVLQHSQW
Chain of USP9X (Q93008 whole entry): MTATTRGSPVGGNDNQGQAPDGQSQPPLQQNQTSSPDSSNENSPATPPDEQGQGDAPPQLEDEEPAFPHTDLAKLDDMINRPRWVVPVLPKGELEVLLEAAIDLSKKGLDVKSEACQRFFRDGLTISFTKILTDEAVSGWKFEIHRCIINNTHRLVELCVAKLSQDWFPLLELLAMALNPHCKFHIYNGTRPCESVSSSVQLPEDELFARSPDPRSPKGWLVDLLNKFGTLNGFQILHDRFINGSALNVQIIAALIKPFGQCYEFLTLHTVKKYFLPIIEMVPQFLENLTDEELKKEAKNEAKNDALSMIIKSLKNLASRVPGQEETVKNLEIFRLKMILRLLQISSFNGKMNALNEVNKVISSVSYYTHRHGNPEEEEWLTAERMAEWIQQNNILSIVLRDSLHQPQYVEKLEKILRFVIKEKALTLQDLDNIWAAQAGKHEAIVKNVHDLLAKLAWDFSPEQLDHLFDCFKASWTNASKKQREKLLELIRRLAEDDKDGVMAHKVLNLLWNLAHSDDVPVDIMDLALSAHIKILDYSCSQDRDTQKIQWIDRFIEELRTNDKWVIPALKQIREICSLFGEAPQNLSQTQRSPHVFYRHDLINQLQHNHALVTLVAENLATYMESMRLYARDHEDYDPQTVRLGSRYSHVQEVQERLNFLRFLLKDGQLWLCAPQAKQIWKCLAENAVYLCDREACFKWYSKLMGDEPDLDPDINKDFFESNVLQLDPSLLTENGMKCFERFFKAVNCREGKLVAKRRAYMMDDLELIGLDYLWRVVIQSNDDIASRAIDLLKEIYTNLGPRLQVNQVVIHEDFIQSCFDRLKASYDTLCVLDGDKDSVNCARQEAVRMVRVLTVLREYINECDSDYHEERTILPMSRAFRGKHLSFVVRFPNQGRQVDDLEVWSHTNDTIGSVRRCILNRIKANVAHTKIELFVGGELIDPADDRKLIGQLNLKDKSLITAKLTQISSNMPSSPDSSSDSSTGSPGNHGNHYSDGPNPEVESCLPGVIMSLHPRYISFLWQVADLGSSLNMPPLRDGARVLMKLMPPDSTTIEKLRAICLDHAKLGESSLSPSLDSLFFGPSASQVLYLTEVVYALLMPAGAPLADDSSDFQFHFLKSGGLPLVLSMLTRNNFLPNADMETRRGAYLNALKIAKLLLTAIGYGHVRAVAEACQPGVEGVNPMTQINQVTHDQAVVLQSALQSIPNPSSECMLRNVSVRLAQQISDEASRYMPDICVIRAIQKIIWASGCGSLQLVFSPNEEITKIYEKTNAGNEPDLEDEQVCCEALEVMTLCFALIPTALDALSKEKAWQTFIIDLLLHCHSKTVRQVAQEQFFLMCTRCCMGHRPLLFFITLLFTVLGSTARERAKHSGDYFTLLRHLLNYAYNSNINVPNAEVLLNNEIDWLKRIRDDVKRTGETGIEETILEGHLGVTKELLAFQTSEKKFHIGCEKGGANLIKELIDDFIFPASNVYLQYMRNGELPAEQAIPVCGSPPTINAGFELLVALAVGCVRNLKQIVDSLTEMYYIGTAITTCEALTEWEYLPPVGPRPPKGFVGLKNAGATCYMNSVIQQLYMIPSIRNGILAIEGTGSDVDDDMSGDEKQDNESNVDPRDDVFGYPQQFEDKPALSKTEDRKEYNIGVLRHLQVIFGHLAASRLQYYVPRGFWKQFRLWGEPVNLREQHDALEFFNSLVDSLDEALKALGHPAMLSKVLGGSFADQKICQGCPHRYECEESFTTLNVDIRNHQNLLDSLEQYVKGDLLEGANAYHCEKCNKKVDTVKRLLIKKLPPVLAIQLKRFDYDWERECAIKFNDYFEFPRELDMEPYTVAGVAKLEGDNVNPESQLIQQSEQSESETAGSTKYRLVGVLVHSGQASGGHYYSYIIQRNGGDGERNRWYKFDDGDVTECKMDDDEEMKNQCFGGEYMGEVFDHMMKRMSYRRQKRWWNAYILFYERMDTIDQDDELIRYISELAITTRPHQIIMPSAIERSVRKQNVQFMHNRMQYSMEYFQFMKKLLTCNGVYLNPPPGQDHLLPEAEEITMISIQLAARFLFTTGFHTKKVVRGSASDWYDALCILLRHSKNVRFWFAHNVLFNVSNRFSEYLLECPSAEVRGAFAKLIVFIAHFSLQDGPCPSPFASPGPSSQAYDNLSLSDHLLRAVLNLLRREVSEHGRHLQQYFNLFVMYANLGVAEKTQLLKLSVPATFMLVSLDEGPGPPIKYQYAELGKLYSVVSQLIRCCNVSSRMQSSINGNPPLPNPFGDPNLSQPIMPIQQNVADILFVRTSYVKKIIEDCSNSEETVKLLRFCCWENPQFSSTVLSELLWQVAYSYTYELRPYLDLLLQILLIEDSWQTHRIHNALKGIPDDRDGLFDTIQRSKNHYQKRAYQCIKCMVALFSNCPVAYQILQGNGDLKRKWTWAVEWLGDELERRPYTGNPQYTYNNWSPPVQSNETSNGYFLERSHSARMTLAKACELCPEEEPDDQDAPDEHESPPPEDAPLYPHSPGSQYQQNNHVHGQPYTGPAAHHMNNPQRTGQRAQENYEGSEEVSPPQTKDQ

O=C(CCl)N1CCC(S(=O)(=O)c2ccc(F)cc2)CC1
inactive: USP42 -0.133 | USP46 -0.0321 | USP47 -0.145 | USP48 -0.355 | USP5 0.248 | USP54 0.501 | USP7 -0.535 | USP8 -0.0595 | USP9X -0.118 | UniProt O00487 0.043
